Assay results from the supplement of paper PMC6555819.

These sequences were tested on PPARg homodimer (NR concentration 180 nM) (assay: PBM binding z-score (relative to random genomic background probes); higher = stronger binding; sequences stand for … in GC…GCGATTGACAGCGTAGAATGAAGG).
How it was run: (§1)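 Binding z-scores were set against random background probes. The data came from custom Agilent 4×180K protein-binding microarrays carrying double-stranded probes with 34-nt variable regions, incubated 1 h with ligand-free nuclear receptor dimers. Partner-specific antibodies detected binding, and scanned fluorescence was regression-normalized.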

Sequence | PBM binding z-score
CCTAGCAGGCCAGGGTCACTCATGCATTTCGCTT | 0.688
CAAACTAGGTCAAGAGGTCATAGTCCGCTTCCCG | 5.93
ATCTCTAGGTAAGAGTCAGTTCAGTGAAGAACGC | 1.16
GGAACGAGGGCGAGTTGATAGCAGAGTTTGATGG | 0.0249
CGTCAATGTTCAAGGTAACGTAACAGAAAGCAGC | 0.235
CCTACTGGGCCAAGGGCATTGATCAGTCAAAGCA | 0.181
ATATGTCGGTTATCGGGTCATTCAGTTTGCGCAT | 2.12
GCTAGCAGGCCATTTGGGTCACTCAGTGACGGGC | -0.213
CATTACGGGTCAAGGTTATAGCACGGGTGGTACG | 2.26
TCTCGGAGGACACGAAAGGTCATAGCTCGACATC | 3.48
CCGGACAGGTGAAAGGTAACTCAGTCTGGTACGC | 0.751
CCAGACAGGTGAGAAGGTAACTTAGCCTCGATTA | 1.19
TCGAGTAGGTTAGTCGGGGCATTCAACCAACATA | -0.069
CCTTGCAGGCCAATCTGGGTCACTCAAGGCTTGA | 0.973
CTCGAAAGGTCGGTTGAGGTGAGTACACGGATAA | 0.988
CCTGCTAGGTCGATGGTCAGCTAAAGCAGCTCGC | -0.348
CCTCGGAGGACAGAAGGTCAGGGCTGTCCGCTTT | 1.43
CCTACTGGGCCAAGGTCAATGATCAGTCAAAGCA | 1.4

What follows are sequences tested on PXR:RXRa (NR concentration 270 nM, RXRa partner concentration 90 nM) in the same assay as above.
How it was run: as §1

Sequence | PBM binding z-score
ATCGAAAGGTAGACGAGGTGAGTATACACCGTTT | -0.0156
CAGCCTAGGTCAGGGCCGGTATAGGAGGAACGTT | 0.229
CAAACTAGGTCAAGAGGTCGAAGTCCGCTTCCCG | 3.56
TAGCCTAGGTCATTGGGGCAGTATAGTACGCATC | 1.89
CGAACTAGGTCATTGACAGGACAGTGAATAGTAA | 1.89
AGATGTAGGTTACATCCGGGTCATTCAGGCTATG | 3.72
CAAACTAGGTCAAAGAGGTCAAAGTCCGTGCGTA | 6.37
CATACAGGGTCAGCTAGGCCAGGGTAGGGACGGC | 2.18
GCTTACGGGTCGAAGGTTATAGCATGAATAGAAT | 2.65
CCTATTGGGCCACGAAAGGTCATTGATTCAGTGA | 5.82
CCCACTGGGCCAAAGGTCATTGATTCCAATGCTC | 5.36
CCGACTGGGGCAAAAGTTACCATACTCAGTACGA | -0.414
ACTAGCAGGCCAAGTTTGGGTCACTCTAACAAAG | 0.8
CGAACTAAGTCAGAACAGGACAGTGAAGGATGAT | -0.17
ACAGACAGTTGATGAAGGTAACTCAGGCTATCAT | 0.245
ATCTCTAGGTAACCAAGTTCAGTGGATGCCGAAC | 1.94

Sequence | PBM binding z-score
CAAACTAGGTCACCGGAAGGTCAAGGTCCGCATG | 5.6
CCTTACGGGTCACTGACAGTTTATAGCATTTGGA | 4.38
AGGCAAAGTTCAGGACGAGGTAACGTAAAGCACG | 2.89
CGTCCAAGGCCAGCAGGTCAGTGAAAGCGACGTG | 0.29
ATCTCTAGGTAAGACTCAGTGCAGTGAAGAACGC | 0.339
CCGACTGGGGCATAAGGTTAACATAAGCCAGCCC | 0.636
CCTAGCAGGCCAGGGTCACTCATGCATTTCGCTT | 2.19
CAAACTAGGTCAAGAGGTCATAGTCCGCTTCCCG | 5.98
ATCTCTAGGTAAGAGTCAGTTCAGTGAAGAACGC | 0.741
GGAACGAGGGCGAGTTGATAGCAGAGTTTGATGG | 0.0143
CGTCAATGTTCAAGGTAACGTAACAGAAAGCAGC | 0.00739
CCTACTGGGCCAAGGGCATTGATCAGTCAAAGCA | -0.452
ATATGTCGGTTATCGGGTCATTCAGTTTGCGCAT | 3.32
GCTAGCAGGCCATTTGGGTCACTCAGTGACGGGC | 0.3
CATTACGGGTCAAGGTTATAGCACGGGTGGTACG | 3.72
